Here are results for 38 compounds from the supplement of paper PMC11219838.

A number with no mark means an inactive call.

For the test, the system named is Caenorhabditis elegans L1 (N2). The test can be described thus: survival and reproduction score of C. elegans L1 (0: 0-10 living worms, 1: 11-20, 2: 21-50, 3: >50, 4: overgrown) (score 0-4); higher = more worms, less nematicidal, active = 1 or less; extreme values may be limits of the assay. As to conditions: 60 µM; 6 days; temperature: 20 °C. In outline:
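Worm survival and reproduction were recorded as an ordinal score of living worms per well, read under a dissection microscope. Each 96-well well held about 20 synchronized C. elegans N2 L1s with E. coli HB101 in liquid NGM and compound at 60 µM final (0.6% v/v DMSO), sealed and shaken at 200 rpm, 20 °C, for 6 days. Scores ranged from 0 (0–10 worms) to 4 (overgrown, starved) and were the mean of two biological replicates.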
As for `COc1cccc(-c2nnc(SCC(=O)Nc3cccc(C(F)(F)F)c3)o2)c1`, the “survival and reproduction score” value is 4.

Consider `Cc1ccccc1-c1nnc(SCc2ccc(F)cc2)o1`, for which the “survival and reproduction score” value is 3.5.

Consider `c1ccc2c(OCc3nc(-c4ccncc4)no3)cccc2c1`, for which the “survival and reproduction score” value is 4.

Consider `CCc1nnc(NC(=O)CSc2nnc(-c3ccc(Cl)cc3Cl)o2)s1`, for which the “survival and reproduction score” value was 4.

Regarding `CCOc1nc(-c2ccccc2)ccc1-c1noc(CC)n1`, the “survival and reproduction score” value is 4.

With `Clc1ccc(-c2noc(-c3ccccc3Cl)n2)cc1`, the “survival and reproduction score” value is 3.

As for `Cc1ccc(OCc2nc(-c3ccccc3Cl)no2)c(C)c1`, the “survival and reproduction score” value is 4.

Turning to `COc1nc(C)ccc1-c1noc(-c2ccccc2C)n1`, the “survival and reproduction score” value was 4.

In the case of `Brc1ccc(-c2noc(CSc3ccccc3)n2)cc1`, the “survival and reproduction score” value is 0 (active).

As for `Clc1ccc(-c2noc(-c3ccncc3)n2)cc1`, the “survival and reproduction score” value is 3.5.

As for `Clc1cc(Cl)c(OCc2nc(-c3ccncc3)no2)cc1Cl`, the “survival and reproduction score” value was 4.

In the case of `Clc1ccc(OCc2nc(-c3ccccn3)no2)c(Br)c1`, the “survival and reproduction score” value was 4.

For `COc1ccccc1CC(=O)Nc1ccc(-c2noc(-c3ccccc3C)n2)cc1`, the “survival and reproduction score” value is 4.

`Ic1ccc(OCc2nc(-c3ccncc3)no2)cc1`: the “survival and reproduction score” value is 4.

As to `COc1ccc(-c2noc(COc3ccc(Cl)cc3)n2)cc1`, the “survival and reproduction score” value was 4.

Regarding `Cc1ccc(SC(C)c2nc(-c3cccnc3)no2)cc1` (stereo not drawn), the “survival and reproduction score” value is 4.

`Cc1ccccc1OCc1nc(-c2ccccc2)no1`: the “survival and reproduction score” value was 4.

As to `O=C(CSc1nnc(-c2ccc(Cl)cc2)o1)Nc1nccs1`, the “survival and reproduction score” value is 4.

For the compound `Cc1ccccc1OCc1nc(-c2ccc(F)cc2)no1`, the “survival and reproduction score” value is 4.

As for `Cc1ccc(-c2nc(-c3ccc(Br)cc3)no2)cc1`, the “survival and reproduction score” value is 4.

Turning to `Cc1cccc(C)c1NC(=O)CSc1nnc(-c2ccncc2)o1`, the “survival and reproduction score” value is 4.

Turning to `Clc1ccc(-c2nc(-c3cccnc3)no2)c(Cl)c1`, the “survival and reproduction score” value was 2.

On to `COc1ccc(-c2noc(CSc3ccc(C)cc3)n2)cc1`, for which the “survival and reproduction score” value is 4.

With `COc1ccc(-c2noc(C34CC5CC(CC(C5)C3)C4)n2)cc1`, the “survival and reproduction score” value is 4.

Take `O=C(CSc1nnc(-c2ccc(Cl)cc2Cl)o1)N1CCCCC1`: the “survival and reproduction score” value was 4.

With `COc1cccc(-c2nnc(SCC(=O)Nc3ccccc3)o2)c1`, the “survival and reproduction score” value was 4.

Take `Cc1cc(NC(=O)CSc2nnc(-c3ccc(Cl)cc3Cl)o2)no1`: the “survival and reproduction score” value was 4.

Take `CCN(CC)C(=O)CSc1nnc(-c2ccc(Cl)cc2Cl)o1`: the “survival and reproduction score” value is 4.

For the compound `Brc1ccc(CSc2nnc(-c3ccco3)o2)cc1`, the “survival and reproduction score” value is 0 (active).

With `CCOc1nc(-c2ccc(C)cc2)ccc1-c1noc(-c2ccco2)n1`, the “survival and reproduction score” value is 4.

For the compound `Clc1cccc(OCc2nc(-c3ccncc3)no2)c1`, the “survival and reproduction score” value is 3.5.

Regarding `COc1nc2ccc(C)cc2cc1-c1noc(-c2cccnc2)n1`, the “survival and reproduction score” value was 4.

Turning to `CC(=O)Nc1ccc(NC(=O)c2ccccc2-c2nc(-c3cccc(C)c3)no2)cc1`, the “survival and reproduction score” value was 4.

As for `c1ccc(CSc2nnc(-c3cccnc3)o2)cc1`, the “survival and reproduction score” value is 4.

As for `COc1ccccc1NC(=O)c1ccccc1-c1nc(-c2ccc(Cl)cc2)no1`, the “survival and reproduction score” value is 4.

`CC(C)(Oc1ccc(Cl)cc1)c1nc(-c2ccncc2)no1`: the “survival and reproduction score” value was 0.5 (active).

In the case of `CCc1ccc(OCc2nc(-c3cccnc3)no2)cc1`, the “survival and reproduction score” value is 4.

Take `Cc1ccccc1OCc1nc(-c2cccs2)no1`: the “survival and reproduction score” value was 1 (active).
